Assay [1] concerns Wnt5a (protein binding on small-molecule microarray). In words: small molecules binding Wnt5a protein – biophysical, small-molecule microarray, 635/667 nm fluorescence, primary screen (AID 1142).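 Note: fluorescence read at 667 nm with signal to noise per printed feature.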 Conditions: 635 nm fluorescence, higher = more signal.
A short description of assay [2]: ATP-based viability of Huh7 replicon cells – cell-based, CellTiter-Glo luminescence, basal, 48 h, cytotoxicity control for HCV replication inhibitor project, primary screen (AID 1143).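 Note: Huh7 hepatoma cells carrying a hepatitis C replication reporter with no stimulus; test concentration not given here.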 Conditions: higher = more signal, called active from +8 up or from −8 down. On the technique in general: Replicon systems follow genome replication, usually without infectious particles.

Assay [3] is described as follows: Pseudomonas biofilm growth suppression – PAO1 strain, BacTiter-Glo luminescence, LB-PBS, primary screen (AID 1144). The conditions noted are these: P. aeruginosa PAO1 biofilm, 12 h, higher = more signal.
Assay [4] is described as follows: basal CRE-LacZ reporter activity in PC12 – cell-based, unstimulated, primary screen (AID 1145). Conditions: no forskolin, luminescence, 4.5 h, higher = more signal, called active from +8 up or from −8 down.
Assay [5] can be described thus: forskolin-driven CRE-LacZ activity in PC12 – cell-based, CRE-LacZ reporter, forskolin-stimulated, primary screen (AID 1146).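 Note: PC12 cells with 6xCRE LacZ reporter stimulated by forskolin 10 µM; beta-galactosidase reporter signal reflecting CREB driven transcription.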 Conditions: luminescence, 4.5 h, higher = more signal, called active from +8 up or from −8 down.
The target in assay [6] is Streptavidin (Streptomyces avidinii) (UniProt P22629). In words: compounds binding control protein streptavidin – biophysical, small-molecule microarray, 635/667 nm fluorescence, artefact control for SMM compound annotation, primary screen (AID 1147).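 Note: signal reflects streptavidin binding to arrayed compounds as a control protein.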 The conditions noted are these: higher = more signal.
Assay [7] in a line: probe aInhba binding on compound microarray – biochemical, small-molecule microarray, 635/667 nm fluorescence, primary screen (AID 1148).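 Note: score merges 667nm spot fluorescence with signal-to-noise for antibody binding to printed compounds.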 The conditions noted are these: higher = more signal.
Assay [8] addresses Torsin-1A (Homo sapiens) (UniProt O14656). In words: TOR1A wild-type binding on microarray – cell lysate, small-molecule microarray, lysate, 635/667 nm, primary screen (AID 1149). Conditions: COS7 hTOR1A-WT lysate, 635 nm fluorescence, higher = more signal.
For assay [9] the target is unchanged. In words: torsin A mutant lysate binding on microarrays – cell lysate, small-molecule microarray, COS7 lysate, 635/667 nm fluorescence, primary screen (AID 1150).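 Note: score pools 667 nm emission and signal to noise measuring lysate protein binding.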 The conditions noted are these: COS7 hTOR1A mutant lysate, 635 nm fluorescence, higher = more signal.
The subject of assay [10] is Sonic hedgehog protein (Shh). In words: Sonic hedgehog microarray binding compounds – biochemical, small-molecule microarray, 635/667 nm fluorescence, primary screen (AID 1151).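 Note: Shh protein binding to compounds spotted on small-molecule microarray slides; score combines spot fluorescence intensity with signal-to-noise across triplicate slides.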 The conditions noted are these: 635 nm fluorescence, higher = more signal.
Assay [11] can be described thus: optical density shifts of acrAB sulA E. coli – strain DRC41, OD650, 48 h, E. coli filamentation inducer project, primary screen (AID 1152).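 Note: E. coli MC1000 strain DRC41 lacking acrAB efflux pump and sulA.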 Conditions: higher = more signal, called active from +8 up or from −8 down.
The nature of assay [12]: probe aLefty1 binding on compound microarray – biochemical, small-molecule microarray, 635/667 nm fluorescence, primary screen (AID 1153).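 Note: score merges spot fluorescence with signal-to-noise ratio from the scanned slide images.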 Conditions: higher = more signal.
Assay [13] in a line: plasmodial surface anion channel blockers, osmotic lysis – cell-based, P. falciparum Indochina, OD700, 1 h, primary screen (AID 1154). The conditions noted are these: P. falciparum Indochina infected RBC osmotic lysis, higher = more signal, called active from +8 up or from −8 down.
Assay [14] in a line: plasmodial surface anion channel blockers, osmotic lysis – cell-based, P. falciparum Indochina, OD700, 2 h, primary screen (AID 1155).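 Note: lysis reports solute entry through the parasite surface anion channel PSAC.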 Conditions: P. falciparum Indochina infected erythrocytes, higher = more signal, called active from +8 up or from −8 down.
A short description of assay [15]: changes in parasitized red cell lysis, either direction – P. falciparum Indochina, OD700, 3 h, PSAC antagonist project, primary screen (AID 1156). The conditions noted are these: P. falciparum-infected erythrocytes, osmotic lysis, higher = more signal, called active from +8 up or from −8 down.
Assay [16] is described as follows: plasmodial surface anion channel blockers, osmotic lysis – cell-based, P. falciparum Indochina, OD700, 18 h, primary screen (AID 1157). Conditions: P. falciparum Indochina infected erythrocytes, osmotic lysis OD700, 18 h; higher = more signal, called active from +8 up or from −8 down.
The nature of assay [17]: S6 kinase pathway phospho-S6 level changes – cell-based, A549, cytoblot, luminescence, serum-stimulated, primary screen (AID 1158).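 Note: serum-stimulated A549 lung adenocarcinoma cells; signal is phosphorylated S6 detected by cytoblot immunostaining with HRP secondary.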 The conditions noted are these: 5 h, higher = more signal.
In assay [18] the target is NADPH oxidase 2 (Homo sapiens) (UniProt P04839). In words: compounds shifting NOX2 Amplex Red fluorescence – cell-based, HEK293-NOX2, PMA-stimulated, NOX inhibitor project, primary screen (AID 1159). Note: test concentration not given here. The conditions noted are these: 45 min, higher = more signal, called active from +8 up or from −8 down.
The target in assay [19] is NADPH oxidase 4 (Homo sapiens) (UniProt Q9NPH5). In words: compounds shifting NOX4 Amplex Red fluorescence – cell-based, HEK293-NOX4, tetracycline-induced, NOX inhibitor project, primary screen (AID 1160). The conditions noted are these: HEK293-NOX4, Amplex Red H2O2 fluorescence, 45 min; higher = more signal, called active from +8 up or from −8 down.
In assay [20] the target is NADPH oxidase 5 (Homo sapiens) (UniProt Q96PH1). In words: compounds shifting NOX5 Amplex Red fluorescence – cell-based, HEK293-NOX5, NOX inhibitor project, primary screen (AID 1161). The conditions noted are these: HEK293-NOX5, ionomycin, 45 min, higher = more signal.

Activity calls are given as the source filed them. Unless noted, the rule behind the calls is not given here.

Chain of Torsin-1A (Homo sapiens) (O14656 whole entry, looked up): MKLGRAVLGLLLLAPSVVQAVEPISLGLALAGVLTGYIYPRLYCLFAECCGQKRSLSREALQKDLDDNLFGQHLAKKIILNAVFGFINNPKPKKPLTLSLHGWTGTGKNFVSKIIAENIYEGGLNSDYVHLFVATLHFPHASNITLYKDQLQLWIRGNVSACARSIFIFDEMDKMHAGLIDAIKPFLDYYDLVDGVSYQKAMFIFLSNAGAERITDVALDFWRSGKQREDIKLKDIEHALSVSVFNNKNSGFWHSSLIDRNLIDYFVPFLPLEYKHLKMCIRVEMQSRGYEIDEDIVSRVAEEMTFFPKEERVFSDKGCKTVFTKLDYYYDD
Chain of NADPH oxidase 5 (Homo sapiens) (Q96PH1 whole entry, looked up): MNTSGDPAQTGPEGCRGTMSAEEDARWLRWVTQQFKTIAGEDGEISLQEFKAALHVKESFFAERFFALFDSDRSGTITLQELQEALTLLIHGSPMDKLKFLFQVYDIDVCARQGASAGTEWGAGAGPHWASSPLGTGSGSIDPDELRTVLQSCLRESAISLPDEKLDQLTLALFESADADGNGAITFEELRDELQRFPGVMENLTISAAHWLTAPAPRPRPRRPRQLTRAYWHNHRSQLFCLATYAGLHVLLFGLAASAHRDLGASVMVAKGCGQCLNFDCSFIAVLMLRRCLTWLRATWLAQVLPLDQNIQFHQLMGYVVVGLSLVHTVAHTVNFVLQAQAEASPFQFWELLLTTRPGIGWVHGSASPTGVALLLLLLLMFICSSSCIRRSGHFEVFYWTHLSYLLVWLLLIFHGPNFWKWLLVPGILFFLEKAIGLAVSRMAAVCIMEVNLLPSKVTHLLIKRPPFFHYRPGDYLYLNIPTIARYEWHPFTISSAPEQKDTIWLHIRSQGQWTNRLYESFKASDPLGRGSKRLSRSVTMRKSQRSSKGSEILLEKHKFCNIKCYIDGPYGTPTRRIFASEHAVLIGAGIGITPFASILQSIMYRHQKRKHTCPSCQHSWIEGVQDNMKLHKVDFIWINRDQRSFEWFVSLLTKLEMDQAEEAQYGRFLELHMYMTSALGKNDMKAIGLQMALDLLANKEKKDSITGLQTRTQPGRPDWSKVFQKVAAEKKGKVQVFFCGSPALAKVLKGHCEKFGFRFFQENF
Chain of Streptavidin (Streptomyces avidinii) (P22629 whole entry, looked up): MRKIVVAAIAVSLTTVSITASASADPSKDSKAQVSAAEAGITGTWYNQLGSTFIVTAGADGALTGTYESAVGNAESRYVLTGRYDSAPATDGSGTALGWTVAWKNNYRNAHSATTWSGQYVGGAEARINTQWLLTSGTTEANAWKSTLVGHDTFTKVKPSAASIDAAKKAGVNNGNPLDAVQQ
Chain of NADPH oxidase 4 (Homo sapiens) (Q9NPH5 whole entry, looked up): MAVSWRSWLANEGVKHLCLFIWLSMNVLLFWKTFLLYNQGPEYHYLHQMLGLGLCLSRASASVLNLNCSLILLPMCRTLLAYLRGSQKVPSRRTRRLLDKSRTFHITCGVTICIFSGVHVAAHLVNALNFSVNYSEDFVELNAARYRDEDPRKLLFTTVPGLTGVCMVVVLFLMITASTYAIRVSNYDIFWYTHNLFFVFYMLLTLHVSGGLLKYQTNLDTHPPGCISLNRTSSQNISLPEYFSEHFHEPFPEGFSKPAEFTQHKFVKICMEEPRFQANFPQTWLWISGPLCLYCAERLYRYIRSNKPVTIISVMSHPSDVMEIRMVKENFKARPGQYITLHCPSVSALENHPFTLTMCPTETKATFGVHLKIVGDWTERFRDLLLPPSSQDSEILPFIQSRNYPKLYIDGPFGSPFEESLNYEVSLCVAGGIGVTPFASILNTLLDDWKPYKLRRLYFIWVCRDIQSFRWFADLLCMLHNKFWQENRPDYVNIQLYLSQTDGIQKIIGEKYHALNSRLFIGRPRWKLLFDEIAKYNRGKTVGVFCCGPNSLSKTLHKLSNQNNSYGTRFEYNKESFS
Chain of NADPH oxidase 2 (Homo sapiens) (P04839 whole entry, looked up): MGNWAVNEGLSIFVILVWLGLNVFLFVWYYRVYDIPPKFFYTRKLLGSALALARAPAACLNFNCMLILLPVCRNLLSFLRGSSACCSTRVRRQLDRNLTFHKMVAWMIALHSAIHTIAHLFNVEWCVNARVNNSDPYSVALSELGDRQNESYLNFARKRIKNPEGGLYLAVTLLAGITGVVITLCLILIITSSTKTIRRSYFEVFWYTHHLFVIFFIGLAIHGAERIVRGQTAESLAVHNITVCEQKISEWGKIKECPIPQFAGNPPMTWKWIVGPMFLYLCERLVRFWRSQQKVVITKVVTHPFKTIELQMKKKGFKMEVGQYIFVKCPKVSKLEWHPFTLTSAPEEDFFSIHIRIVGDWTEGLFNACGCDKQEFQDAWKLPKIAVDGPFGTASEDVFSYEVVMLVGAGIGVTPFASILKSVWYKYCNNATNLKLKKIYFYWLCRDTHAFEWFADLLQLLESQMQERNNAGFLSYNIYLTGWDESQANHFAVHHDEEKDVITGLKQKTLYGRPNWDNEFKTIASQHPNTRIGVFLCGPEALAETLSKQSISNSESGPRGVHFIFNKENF

`O=C1O[C@H](c2ccccc2)[C@H](c2ccccc2)N2[C@H]1[C@@H](C(=O)NC[C@H](O)c1ccccc1)[C@]1(C(=O)Nc3ccccc31)[C@H]2c1ccccc1OCCO`: the composite z-score was -0.0435 in [1]; -0.164 in assay [6]; 0.0841 in assay [7]; 0.735 with Torsin-1A (Homo sapiens) [8]; 1.18 with Torsin-1A (Homo sapiens) [9]; 1.29 in assay [10]. The molecule further showed a composite z-score in assay [12] of 0.453. The z-score in [2] is -6.33 (inactive); in assay [3], -0.908 (inactive); in assay [4], -0.581 (inactive); in assay [5], -0.563 (inactive); in [11], 2.45 (inactive); in assay [13], 5.21 (inactive). Besides, the z-score in assay [14] was 1.84 (inactive); in assay [15] it was -2.5 (inactive); in [16], -0.343 (inactive); in assay [17], 2.39; in [18], 1.23 (inactive); in [19], 0.707 (inactive). Also, in assay [20], the z-score was 0.34.
With `CCCCC(=C=CC[C@H](O)c1ccccc1OCCO)C[C@H](O)c1ccccn1`, the composite z-score in assay [1] is -0.135; in assay [6], 0.597; in [7] it was -0.0762; with Torsin-1A (Homo sapiens) [8], 0.718; with Torsin-1A (Homo sapiens) [9] it was 1.01; in [10], 1.4. In [12], this molecule had a composite z-score of -0.0536. Besides, the z-score in assay [2] was -0.392 (inactive); in [3], -0.0512 (inactive); in assay [4] it was 6.34 (inactive); in [5], -0.872 (inactive); in assay [11], 1.47 (inactive); in [13], 4.7 (inactive). Besides, the z-score is 1.16 (inactive) in [14]; 2.3 (inactive) in assay [15]; 0.576 (inactive) in assay [16]; 0.822 in assay [17]; -0.778 (inactive) in [18]; -0.193 (inactive) in assay [19]. For the same molecule, the z-score in assay [20] was -1.37.
As to `CCCC[C@@H](O)C1=C(COc2ccccc2)Cn2c(=O)n(-c3ccccc3)c(=O)n2[C@H]1CO`, the composite z-score in assay [1] is -0.154; in [6] it was -0.447; in [7] it was -0.0762; with Torsin-1A (Homo sapiens) [8], -0.218; with Torsin-1A (Homo sapiens) [9] it was -0.348; in assay [10] it was -0.0649. For the same molecule, the composite z-score in assay [12] was -0.275. Further, the z-score is -1.86 (inactive) in assay [2]; -0.569 (inactive) in assay [3]; 1.67 (inactive) in assay [4]; -1.23 (inactive) in assay [5]; 2.85 (inactive) in assay [11]; 2.58 (inactive) in [13]. Besides, the z-score in assay [14] was -0.478 (inactive); in assay [15], -0.34 (inactive); in [16], -2.27 (inactive); in assay [17] it was 0.814; in assay [18] it was -0.809 (inactive); in assay [19], 0.33 (inactive). Moreover, in assay [20], the z-score is -0.235.
As to `COc1ccc([Si](C)(C)[C@@H]2[C@@H](CC(=O)N3Cc4ccccc4C[C@H]3CO)O[C@]3(C(=O)N(Cc4cccc(N5CCCCC5=O)c4)c4ccccc43)[C@H]2C)cc1`, the composite z-score in assay [1] was found to be 0.41; in [6], 0.287; in assay [7], 0.17; with Torsin-1A (Homo sapiens) [8], 0.652; with Torsin-1A (Homo sapiens) [9], 0.101; in [10], 1.76. This molecule also displayed a composite z-score in [12] of -0.147. For the same molecule, the z-score was -3.71 (inactive) in assay [2]; 0.723 (inactive) in [3]; 1.88 (inactive) in [4]; -0.136 (inactive) in [5]; -0.261 (inactive) in assay [11]; 4.07 (inactive) in [13]. Besides, the z-score in assay [14] was 1.27 (inactive); in [15], 1.64 (inactive); in assay [16] it was 0.867 (inactive); in assay [17], 0.297; in assay [18] it was -1.63 (inactive); in [19] it was 0.265 (inactive). Further, the z-score in assay [20] was 0.805.
As to `COC(=O)[C@H]1N=C(c2ccc(OCCCO)cc2)O[C@H]1c1ccccc1CN=[N+]=[N-]`, the composite z-score in assay [1] was -0.0973; in assay [6], -0.129; in [7], 0.11; with Torsin-1A (Homo sapiens) [8], -1.66; with Torsin-1A (Homo sapiens) [9], -0.8; in [10], 0.166. The molecule also gave a composite z-score in assay [12] of 0.938. Also, the z-score was -1.45 (inactive) in assay [2]; 0.446 (inactive) in assay [3]; -0.23 (inactive) in [4]; -0.785 (inactive) in assay [5]; 0.495 (inactive) in [11]; 24 (active) in [13]. Further, the z-score is 7.57 (inactive) in assay [14]; 1.35 (inactive) in assay [15]; 1.11 (inactive) in assay [16]; -0.221 in [17]; -0.102 (inactive) in assay [18]; 1.43 (inactive) in assay [19]. Besides, the z-score in assay [20] came to 0.352.

For the origin of these results see PubChem BioAssay.
